Experiment [1] is described as follows: qHTS assay to identify small molecule agonists of the hypoxia (HIF-1) signaling pathway - cell viability counter screen (AID 1224844; calls by dose curve; note: % is set by controls: 0 for no effect and ±100 for the full control effect; nearly all actives have a fitted effect of over 50% in size). In a few lines: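 Cytotoxicity was measured in parallel with the HRE-driven beta-lactamase readout: after 17 hrs of compound exposure at 37C, HRE-bla ME-180 cells received CellTiter-Glo and luminescence was recorded 30 min later.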

Experiment [2] can be described thus: qHTS assay to identify small molecule agonists of the hypoxia (HIF-1) signaling pathway (AID 1224846; active = well fitted activation curve with a large enough effect in the signal ratio in the repeat runs, not every such curve was filed as active; the % refers to the signal ratio; note: % is set by controls: 0 for no effect and ±100 for the full control effect). Put shortly: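 Compounds from the Tox21 10K library, dissolved in DMSO, are tested for induction of a hypoxia response element–controlled beta-lactamase reporter in ME-180 cells. Exposure lasts 17 hrs at 37C after a 5 hr settling period, followed by CCF4-AM FRET substrate.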
For orientation: In qHTS, concentration-response curves come from the screen itself.

The nature of experiment [3]: qHTS assay to identify small molecule agonists of H2AX - cell viability counter screen (AID 1224847; calls by dose curve;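 note: wild-type CHO-K1 cells; top concentration of the series differs between compounds; % is set by controls: 0 for no effect and ±100 for the full control effect; nearly all actives have a fitted effect of over 30% in size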). Put shortly:
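After overnight plating of 1000 CHO-K1 cells per well, a 15-concentration compound series was applied for 3 hr at 37C. Luminescence from CellTiter-Glo, read following 30 min at room temperature, reflected cell viability.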

Experiment [4] in a line: qHTS RealTime-Glo MT Cell Viability Assay in HepG2 cells - 24 hour (AID 1224867). Note: % is set by controls: 0 for no effect and ±100 for the full control effect; nearly all actives have a fitted effect of over 50% in size. In a few lines: (§1)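 Cell number in HepG2 cultures estimated from NanoLuc luminescence generated by metabolic reduction of a prosubstrate by living cells. The homogeneous, nonlytic format allowed repeated reads at 0, 8, 16, 24, 32 and 40 h of compound exposure.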
Experiment [5] can be described thus: qHTS RealTime-Glo MT Cell Viability Assay in HEK293 cells - 32 hour (AID 1224868). For activity change, negative = cytotoxic: top concentration of the series differs between compounds; % is set by controls: 0 for no effect and ±100 for the full control effect. Note: nearly all actives have a fitted effect of over 50% in size. Note: potency is the fitted concentration of half-maximal effect. Put shortly: (§2)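 Homogeneous bioluminescent viability format in HEK293 cells (600 cells/well). Following 5 h at 37 C/5% CO2, 23 nL compound was pintooled; the signal was measured repeatedly during 40 h incubation.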
A short description of experiment [6]: A CellTox Green Cytotoxicity Assay to monitor cytotoxicity in HEK293 cells - 0 hour (AID 1224869). Note: % is set by controls: 0 for no effect and ±100 for the full control effect; nearly all actives have a fitted effect of over 50% in size. Put shortly: (§3)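 Cells (HEK293, 600/well) and dye reagent are dispensed together. After 5 h at 37 C, 23 nL compound is pinned in. Plates stay at 37 C for 40 h with fluorescence read at 0h, 8h, 16h, 24h, 32h and 40h.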
A short description of experiment [7]: qHTS RealTime-Glo MT Cell Viability Assay in HepG2 cells - 40 hour (AID 1224870). In a few lines:
(§4)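 HepG2 cells mixed with RealTime-Glo MT reagents (NanoLuc plus cell-permeant prosubstrate) were seeded at 600 cells/well, incubated 5 h at 37 C/5% CO2, then pinned with compounds in DMSO; nonlytic luminescence tracked viability during 40 h treatment.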

Experiment [8] can be described thus: A CellTox Green Cytotoxicity Assay to monitor cytotoxicity in HEK293 cells - 40 hour (AID 1224871). For cytotoxicity increase: % is set by controls: 0 for no effect and ±100 for the full control effect. Note: nearly all actives have a fitted effect of over 45% in size. Note: potency is the fitted concentration of half-maximal effect. In a few lines:
as §3

Experiment [9] can be described thus: qHTS RealTime-Glo MT Cell Viability Assay in HEK293 cells - 16 hour (AID 1224872). For activity change, negative = cytotoxicity: top concentration of the series differs between compounds; % is set by controls: 0 for no effect and ±100 for the full control effect. Note: nearly all actives have a fitted effect of over 50% in size. Note: potency is the fitted concentration of half-maximal effect. In a few lines: as §2
Experiment [10] can be described thus: qHTS RealTime-Glo MT Cell Viability Assay in HEK293 cells - 40 hour (AID 1224874). Note: nearly all actives have a fitted effect of over 50% in size. Note: potency is the fitted concentration of half-maximal effect. The conditions noted are these: RealTime-Glo luminescence; max response: stronger effect = lower value. In a few lines:
(§5)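 Real-time viability in HEK293: signal arises when living cells convert a prosubstrate for NanoLuc in the medium, so luminescence tracks viable cell number. Compound (23 nL, DMSO) added 5 h post-seeding; kinetic reads at 0–40 h, 37 C.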

A short description of experiment [11]: A CellTox Green Cytotoxicity Assay to monitor cytotoxicity in HEK293 cells - 24 hour (AID 1224875). Note: nearly all actives have a fitted effect of over 45% in size. Note: potency is the fitted concentration of half-maximal effect. Put shortly: as §3
The nature of experiment [12]: A CellTox Green Cytotoxicity Assay to monitor cytotoxicity in HepG2 cells - 16 hour (AID 1224876). Note: % is set by controls: 0 for no effect and ±100 for the full control effect; nearly all actives have a fitted effect of over 45% in size. In a few lines: (§6)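 Cells and non-lytic dye reagent are dispensed together (600 HepG2 cells/well) and incubated 5 h before DMSO compound transfer. Kinetic fluorescence is then recorded in the same wells during 40 h at 37 C.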
Experiment [13] can be described thus: qHTS RealTime-Glo MT Cell Viability Assay in HepG2 cells - 32 hour (AID 1224877). Note: % is set by controls: 0 for no effect and ±100 for the full control effect; nearly all actives have a fitted effect of over 55% in size. Put shortly:
as §1

A short description of experiment [14]: A CellTox Green Cytotoxicity Assay to monitor cytotoxicity in HepG2 cells - 24 hour (AID 1224878). Note: % is set by controls: 0 for no effect and ±100 for the full control effect; nearly all actives have a fitted effect of over 45% in size. Put shortly:
as §6

The nature of experiment [15]: A CellTox Green Cytotoxicity Assay to monitor cytotoxicity in HepG2 cells - 40 hour (AID 1224879). Note: nearly all actives have a fitted effect of over 40% in size. Note: potency is the fitted concentration of half-maximal effect. Put shortly:
as §6

Experiment [16] can be described thus: qHTS RealTime-Glo MT Cell Viability Assay in HEK293 cells - 0 hour (AID 1224880). Put shortly: as §5
The nature of experiment [17]: qHTS assay to identify small molecule antagonists of the estrogen related receptor (ERR) signaling pathway from Tox21 library (AID 1224848). In a few lines: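 Tox21 10K compounds in DMSO tested for ERR pathway antagonism in NTP's ERR cell line; 18 h, 37 C exposure; ONE-Glo luminescence.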
Experiment [18] in a line: qHTS assay to identify small molecule agonists of the estrogen related receptor (ERR) signaling pathway from Tox21 library (AID 1224849; calls by dose curve; note: % is set by controls: 0 for no effect and ±100 for the full control effect; nearly all actives have a fitted effect of over 15% in size). The conditions noted are these: ERR reporter cell line, ONE-Glo luciferase, 18 h; at 92.4 µM (top of the series) unless noted. Put shortly:
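Cells carrying the ERR reporter were plated and allowed to settle for 6 h, exposed to library compounds for 18 h at 37 C, then lysed with ONE-Glo and luminescence measured.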

Experiment [19] can be described thus: qHTS RealTime-Glo MT Cell Viability Assay in HepG2 cells - 8 hour (AID 1224873). Note: % is set by controls: 0 for no effect and ±100 for the full control effect; nearly all actives have a fitted effect of over 55% in size. In a few lines:
as §4

The results in this text go back to PubChem BioAssay (Tox21).

SMILES strings stand for the structures. Unmarked numbers belong to inactive results. Inconclusive results are not listed. Activity calls are given as the source filed them. Unless noted, calls come from the whole dose curve; as a rule, active = well fitted curve in the direction sought with a large enough effect in the repeat runs; inconclusive = weak or mixed curves; inactive = no such curve, though single readings can be large; an effect the other way counts as inactive or inconclusive.

In the case of `CCOC(=S)SSC(=S)OCC`, the Potency result in experiment [1], in experiment [3], in experiment [4], in [5], in experiment [6] and in [7] was “inactive” throughout. The Potency entry in [8], in [9], in experiment [11], in experiment [12], in [13] and in experiment [14] was “inactive” in each case. In addition, the Potency entry in [15] and in experiment [16] was “inactive” in each case. Also, the compound was classed as inactive in experiment [2]. Also, in experiment [10], the max response is 1.68%.
For the compound `CC(=O)N(O)CCCCCNC(=O)CCC(=O)N(O)CCCCCNC(=O)CCC(=O)N(O)CCCCCN`, the Potency entry in [1], in [3], in [4], in experiment [6], in experiment [7] and in experiment [8] was “inactive” each time. For the same compound, the Potency result in experiment [9], in experiment [19], in experiment [11], in experiment [12], in experiment [13] and in experiment [14] was “inactive” each time. Moreover, in experiment [15], the Potency entry was “inactive”. Moreover, the result in experiment [2] was inactive. The Potency in experiment [17] was 26.6 µM (active); in experiment [10], 21.3 µM (active). Further, the activity change, positive = activation in experiment [18] was -34.7% [at 42.5 µM].
On to `CC(=O)/C(C)=C/C1C(C)=CCCC1(C)C` (stereo not given), for which the Potency entry in experiment [1], in experiment [3], in experiment [4], in experiment [5], in experiment [6] and in experiment [7] was “inactive” each time. Besides, the Potency result in [9], in experiment [19], in [13] and in experiment [16] was “inactive” throughout. Further, in experiment [2], the compound was called inactive. Also, the activity change, positive = activation in experiment [18] was 5.66%. Moreover, the Potency in experiment [8] and in experiment [11] was 17.4 µM (active) each time. Moreover, the max response in experiment [10] is -10.3%.
In the case of `Cc1nc2ccccc2n1Cc1ccc(Cl)cc1`, the Potency result in experiment [1], in [3], in experiment [4], in experiment [6], in experiment [7] and in experiment [8] was “inactive” throughout. In addition, the Potency entry in experiment [19], in [11], in experiment [13], in experiment [14], in experiment [15] and in experiment [16] was “inactive” throughout. In experiment [2], the result was inactive. Also, the values for the Potency in experiment [5], in experiment [9] and in [10] were 1.69 µM (active), 3.01 µM (active) and 1.69 µM (active), respectively.
For the compound `CCOC(=O)C1=NN(c2ccccc2)C(=O)C1`, the Potency result in experiment [1], in [3], in [4], in experiment [5], in experiment [6] and in experiment [7] was “inactive” each time. Besides, the Potency result in [8], in experiment [9], in experiment [11], in experiment [12], in experiment [13] and in experiment [14] was “inactive” in each case. The Potency entry in [15] and in experiment [16] was “inactive” throughout. For the same compound, in [2], the compound was classed as inactive. Moreover, the max response in [10] is 1.57%.
`O=C1Nc2cc(Cl)ccc2Oc2ccccc21`: the Potency result in [1], in experiment [3], in experiment [4], in experiment [5], in experiment [6] and in experiment [7] was “inactive” each time. The Potency result in experiment [8], in experiment [9], in [19], in [11], in [12] and in experiment [13] was “inactive” throughout. In addition, the Potency result in experiment [14], in [15] and in [16] was “inactive” each time. For the same compound, in [2], the compound was called inactive. Also, the max response in experiment [10] is 5.17%.
Regarding `Cn1c(N)nc2nc[nH]c2c1=O`, the Potency result in experiment [1], in experiment [3], in [4], in experiment [6], in experiment [7] and in experiment [8] was “inactive” throughout. In addition, the Potency entry in [19], in experiment [11], in experiment [12], in [13] and in experiment [14] was “inactive” each time. Also, in experiment [2], the compound was classed as inactive. In experiment [15], the Potency was 21.6 µM (active).
Take `O=C(C(=O)c1ccc(Br)cc1)c1ccc(Br)cc1`: the activity change, negative = cytotoxicity in [1] is -11.6% [at 15.8 µM]; in [3] it was 0.693% [at 31.6 µM]; in experiment [4] it was -0.799% [at 15.8 µM]; in experiment [9], 5.77% [at 15.8 µM]; in experiment [16], -3.2% [at 15.8 µM]. The activation in experiment [2] was -1.03% [at 15.8 µM]. For the same compound, the activity change, positive = activation in [18] is 0.063% [at 19 µM]. For the same compound, the activity change, negative = cytotoxic in experiment [5] was 3.98% [at 15.8 µM]; in experiment [13] it was 2.16% [at 15.8 µM]. In addition, the cytotoxicity is 1.99% [at 15.8 µM] in experiment [6] and -10% [at 15.8 µM] in [14]. Moreover, the cytotoxicity increase in experiment [8] was 0.336% [at 15.8 µM]; in experiment [15] it was -10.2% [at 15.8 µM]. Besides, in experiment [19], the viability change, negative = cytotoxic was -3.19% [at 15.8 µM]. Also, the max response in experiment [10] was 0.201%.
